About 7,900 targets were measured; listed, in parts, are those with a hit and a random draw of the rest. About 0.6% of all pairs of compound and target were hits. A number with no mark means an inactive call.
Experiments:
Assay in all cases: log2 fold change, soluble protein after heating vs DMSO (PISA); higher = thermal stabilisation; K562 cells, 10 uM, 30 min; active = over 0.2 and 3.5 SD of the protein, either way, in both replicates (recomputed)
[1] = compound: CC1=C(C=C(C=C1)NC(=O)C2=CC(=CC=C2)C(C)(C)C#N)NC3=CC4=C(C=C3)N=CN(C4=O)C
Summary of the method: (§1)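 Soluble protein was defined as the supernatant after 21,000xg for 90 min. It came from K562 cells at 2×10^6 cells/mL given 10 μM compound for 30 min, heated in aliquots for 3 min across 48°C-58°C, pooled, and extracted in PBS with 0.5% NP-40 at 4°C, and was quantified by TMTpro 16plex LC-MS/MS with equalised channel sums. Thermal stability against control samples, from duplicates, is reported as log2 fold change.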

[2] = compound: CC1=C(C=C(C=C1)NC(=O)C2=CC(=CC=C2)N(C)C)NC(=O)C3=CC=C(C=C3)O
Summary of the method: as §1

[3] = compound: CC1=CC=C(C=C1)SC2=C3C=C(SC3=CN=C2)C(=O)N
Summary of the method: as §1

[4] = compound: CC1=NC(=CC=C1)C2=C(N=C(N2)C(C)(C)C)C3=CC4=NC=CN=C4C=C3
Summary of the method: as §1

Nexturastat A = compound: CCCCN(Cc1ccc(C(=O)NO)cc1)C(=O)Nc1ccccc1 [Nexturastat A]
Summary of the method: as §1

vemurafenib = compound: CCCS(=O)(=O)Nc1ccc(F)c(C(=O)c2c[nH]c3ncc(-c4ccc(Cl)cc4)cc23)c1F [vemurafenib]
Summary of the method: as §1

[5] = compound: CCCS(=O)(=O)Nc1ccc(F)c(C(=O)c2c[nH]c3ncc(Cl)cc23)c1F
Summary of the method: as §1

[6] = compound: CCCc1cc(C)[nH]c(=O)c1CNC(=O)c1cc(-c2ccnc(N3CCN(C)CC3)c2)cc2c1cnn2C(C)C
Summary of the method: as §1

givinostat = compound: CCN(CC)Cc1ccc2cc(COC(=O)Nc3ccc(C(=O)NO)cc3)ccc2c1 [givinostat]
Summary of the method: as §1

barasertib = compound: CCN(CCCOc1ccc2c(Nc3cc(CC(=O)Nc4cccc(F)c4)[nH]n3)ncnc2c1)CCOP(=O)(O)O [barasertib]
Summary of the method: as §1

[7] = compound: CC[C@@H]1C(=O)N(C)c2cnc(Nc3ccc(C(=O)NC4CCN(C)CC4)cc3OC)nc2N1C1CCCC1
Summary of the method: as §1

volasertib = compound: CC[C@@H]1C(=O)N(C)c2cnc(Nc3ccc(C(=O)N[C@H]4CC[C@H](N5CCN(CC6CC6)CC5)CC4)cc3OC)nc2N1C(C)C [volasertib]
Summary of the method: as §1

[8] = compound: CC[C@H](C)N1C=C(C2=C(C=C(C=C21)C3=CN=C(C=C3)N4CCNCC4)C(=O)NCC5=C(C=C(NC5=O)C)C)C
Summary of the method: as §1

epoxomicin = compound: CC[C@H](C)[C@@H](C(=O)N[C@@H]([C@@H](C)O)C(=O)N[C@@H](CC(C)C)C(=O)[C@]1(CO1)C)NC(=O)[C@H]([C@@H](C)CC)N(C)C(=O)C [epoxomicin]
Summary of the method: as §1

[9] = compound: CCn1c(C(=O)N(C2CC2)C2CC2)cc2c3c(ncn3C)c(Nc3cc(C)n(C)n3)nc21
Summary of the method: as §1

[10] = compound: CCn1cc(-c2ccnc3[nH]c(-c4cccc(CN(C)C)c4)cc23)c(-c2ccc(NC(=O)N(C)C)cc2)n1
Summary of the method: as §1

[11] = compound: CN(C)CC(=O)Nc1ccc2[nH]c(=O)c3ccccc3c2c1
Summary of the method: as §1

rosiglitazone = compound: CN(CCOC1=CC=C(C=C1)C[C@H]2C(=O)NC(=O)S2)C3=CC=CC=N3 (racemic) [rosiglitazone]
Summary of the method: as §1

[12] = compound: CN1C2=C(C3=C1C(=O)N(N=C3)CC4=CC(=CC=C4)N)SC(=C2)S(=O)C
Summary of the method: as §1

[13] = compound: CN1CCC(CNc2ccc3ncc(-c4cccc(OC(F)(F)F)c4)n3n2)CC1
Summary of the method: as §1

Sequence of UniProt Q70CQ2 (Q70CQ2 whole entry, looked up): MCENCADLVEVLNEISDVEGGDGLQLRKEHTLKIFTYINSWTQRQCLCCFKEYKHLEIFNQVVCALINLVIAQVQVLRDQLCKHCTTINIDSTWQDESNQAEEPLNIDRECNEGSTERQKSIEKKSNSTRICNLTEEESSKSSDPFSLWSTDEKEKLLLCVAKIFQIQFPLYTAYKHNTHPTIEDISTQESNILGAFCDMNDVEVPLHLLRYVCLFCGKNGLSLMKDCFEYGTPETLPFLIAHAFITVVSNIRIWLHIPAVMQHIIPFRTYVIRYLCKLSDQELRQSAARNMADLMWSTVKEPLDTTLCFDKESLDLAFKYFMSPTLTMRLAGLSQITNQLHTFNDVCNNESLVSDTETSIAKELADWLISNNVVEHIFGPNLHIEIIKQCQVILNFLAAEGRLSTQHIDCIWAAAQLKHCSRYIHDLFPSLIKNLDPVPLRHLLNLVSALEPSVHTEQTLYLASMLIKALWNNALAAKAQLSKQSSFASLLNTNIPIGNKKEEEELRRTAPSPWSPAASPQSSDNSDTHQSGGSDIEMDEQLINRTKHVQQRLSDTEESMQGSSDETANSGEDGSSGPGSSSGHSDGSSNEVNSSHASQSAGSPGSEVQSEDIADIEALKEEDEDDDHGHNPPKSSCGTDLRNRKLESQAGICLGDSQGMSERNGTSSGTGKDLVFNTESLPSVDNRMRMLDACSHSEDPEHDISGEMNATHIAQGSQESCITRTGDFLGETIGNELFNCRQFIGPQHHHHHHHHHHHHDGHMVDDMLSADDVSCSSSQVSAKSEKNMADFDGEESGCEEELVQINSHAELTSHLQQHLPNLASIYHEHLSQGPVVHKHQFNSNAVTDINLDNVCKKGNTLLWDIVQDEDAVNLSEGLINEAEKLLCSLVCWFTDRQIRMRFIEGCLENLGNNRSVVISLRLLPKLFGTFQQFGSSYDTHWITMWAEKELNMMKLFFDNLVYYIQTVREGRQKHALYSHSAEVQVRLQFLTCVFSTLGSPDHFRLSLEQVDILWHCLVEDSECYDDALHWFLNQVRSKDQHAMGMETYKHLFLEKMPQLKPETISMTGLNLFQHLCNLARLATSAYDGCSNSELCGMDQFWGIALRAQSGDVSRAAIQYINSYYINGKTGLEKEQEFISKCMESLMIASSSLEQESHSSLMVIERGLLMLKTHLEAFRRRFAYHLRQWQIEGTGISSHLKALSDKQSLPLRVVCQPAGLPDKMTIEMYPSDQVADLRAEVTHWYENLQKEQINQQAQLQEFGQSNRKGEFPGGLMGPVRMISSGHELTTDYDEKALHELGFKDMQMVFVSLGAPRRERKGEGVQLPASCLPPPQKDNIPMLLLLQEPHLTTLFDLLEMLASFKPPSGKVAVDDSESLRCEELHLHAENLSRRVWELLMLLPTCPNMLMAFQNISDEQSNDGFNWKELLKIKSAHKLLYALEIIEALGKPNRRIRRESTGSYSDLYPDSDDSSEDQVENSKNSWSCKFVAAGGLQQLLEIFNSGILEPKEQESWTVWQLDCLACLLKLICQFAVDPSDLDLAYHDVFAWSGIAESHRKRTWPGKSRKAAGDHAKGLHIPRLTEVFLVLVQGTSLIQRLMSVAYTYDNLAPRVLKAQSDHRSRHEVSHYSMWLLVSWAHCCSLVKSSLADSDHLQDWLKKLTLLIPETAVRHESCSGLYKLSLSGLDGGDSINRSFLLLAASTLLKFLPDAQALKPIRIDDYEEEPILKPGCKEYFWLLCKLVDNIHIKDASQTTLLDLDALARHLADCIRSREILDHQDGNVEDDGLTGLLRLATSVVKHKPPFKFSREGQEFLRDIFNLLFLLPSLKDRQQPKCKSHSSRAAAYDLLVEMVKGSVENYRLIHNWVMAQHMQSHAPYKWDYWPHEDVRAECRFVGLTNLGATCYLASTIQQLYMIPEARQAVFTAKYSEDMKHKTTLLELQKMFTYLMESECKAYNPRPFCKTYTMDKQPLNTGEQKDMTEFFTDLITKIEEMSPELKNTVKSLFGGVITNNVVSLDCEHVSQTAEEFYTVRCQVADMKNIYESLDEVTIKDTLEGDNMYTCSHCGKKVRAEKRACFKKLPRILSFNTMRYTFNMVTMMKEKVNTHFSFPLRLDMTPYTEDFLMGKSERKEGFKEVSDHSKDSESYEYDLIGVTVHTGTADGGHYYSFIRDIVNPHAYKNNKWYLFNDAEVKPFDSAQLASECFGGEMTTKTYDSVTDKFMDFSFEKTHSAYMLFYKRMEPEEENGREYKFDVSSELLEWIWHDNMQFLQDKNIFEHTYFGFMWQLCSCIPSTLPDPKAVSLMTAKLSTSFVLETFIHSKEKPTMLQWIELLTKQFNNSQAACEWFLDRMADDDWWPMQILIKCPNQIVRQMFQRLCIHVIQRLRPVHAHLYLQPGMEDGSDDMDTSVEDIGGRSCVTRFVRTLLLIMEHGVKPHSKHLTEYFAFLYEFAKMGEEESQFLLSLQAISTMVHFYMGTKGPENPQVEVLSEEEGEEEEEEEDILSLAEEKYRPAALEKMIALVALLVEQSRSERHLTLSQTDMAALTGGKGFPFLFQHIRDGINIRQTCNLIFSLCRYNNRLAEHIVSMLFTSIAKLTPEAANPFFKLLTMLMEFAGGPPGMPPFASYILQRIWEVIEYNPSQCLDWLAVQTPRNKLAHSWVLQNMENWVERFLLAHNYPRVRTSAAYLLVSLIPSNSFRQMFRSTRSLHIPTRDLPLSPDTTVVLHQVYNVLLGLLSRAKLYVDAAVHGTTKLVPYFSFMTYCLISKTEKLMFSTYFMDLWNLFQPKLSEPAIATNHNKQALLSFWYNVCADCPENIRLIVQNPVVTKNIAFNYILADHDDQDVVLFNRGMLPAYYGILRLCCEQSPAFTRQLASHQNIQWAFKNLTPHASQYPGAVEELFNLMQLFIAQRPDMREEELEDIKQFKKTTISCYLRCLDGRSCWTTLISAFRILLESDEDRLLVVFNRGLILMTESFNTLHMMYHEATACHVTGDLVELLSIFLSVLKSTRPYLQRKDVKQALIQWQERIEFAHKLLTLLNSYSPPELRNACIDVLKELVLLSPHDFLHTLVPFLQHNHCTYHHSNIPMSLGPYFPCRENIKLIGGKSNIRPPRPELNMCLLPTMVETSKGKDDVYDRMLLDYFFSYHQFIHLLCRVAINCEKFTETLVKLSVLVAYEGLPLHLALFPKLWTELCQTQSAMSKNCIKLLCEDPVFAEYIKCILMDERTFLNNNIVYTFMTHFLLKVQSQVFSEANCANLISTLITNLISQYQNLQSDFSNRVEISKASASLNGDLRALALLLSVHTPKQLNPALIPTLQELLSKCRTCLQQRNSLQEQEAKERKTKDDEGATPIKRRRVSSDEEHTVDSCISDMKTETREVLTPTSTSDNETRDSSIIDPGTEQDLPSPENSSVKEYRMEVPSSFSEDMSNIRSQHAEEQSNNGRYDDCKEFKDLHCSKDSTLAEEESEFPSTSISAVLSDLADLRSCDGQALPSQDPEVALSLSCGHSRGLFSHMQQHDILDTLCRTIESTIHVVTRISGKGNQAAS
Sequence of UniProt Q8IZ69 (Q8IZ69 whole entry, looked up): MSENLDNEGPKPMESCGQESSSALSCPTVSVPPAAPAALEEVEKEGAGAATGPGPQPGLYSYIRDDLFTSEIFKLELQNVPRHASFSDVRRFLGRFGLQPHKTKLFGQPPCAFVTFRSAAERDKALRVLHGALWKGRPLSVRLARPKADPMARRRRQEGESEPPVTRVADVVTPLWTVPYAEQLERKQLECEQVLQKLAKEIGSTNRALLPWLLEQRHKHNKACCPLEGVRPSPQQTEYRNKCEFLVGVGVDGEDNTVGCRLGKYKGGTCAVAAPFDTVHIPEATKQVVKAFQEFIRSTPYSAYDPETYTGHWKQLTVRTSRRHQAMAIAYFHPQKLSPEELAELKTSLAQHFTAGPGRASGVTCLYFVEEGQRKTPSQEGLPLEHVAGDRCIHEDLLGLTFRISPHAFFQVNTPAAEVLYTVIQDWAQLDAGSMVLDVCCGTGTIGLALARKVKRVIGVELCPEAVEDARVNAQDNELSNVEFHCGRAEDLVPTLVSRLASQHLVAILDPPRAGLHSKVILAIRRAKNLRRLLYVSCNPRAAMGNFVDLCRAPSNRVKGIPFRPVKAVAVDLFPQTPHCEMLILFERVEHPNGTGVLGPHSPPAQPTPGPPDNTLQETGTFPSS
Sequence of UniProt Q6VEQ5 (Q6VEQ5 whole entry, looked up): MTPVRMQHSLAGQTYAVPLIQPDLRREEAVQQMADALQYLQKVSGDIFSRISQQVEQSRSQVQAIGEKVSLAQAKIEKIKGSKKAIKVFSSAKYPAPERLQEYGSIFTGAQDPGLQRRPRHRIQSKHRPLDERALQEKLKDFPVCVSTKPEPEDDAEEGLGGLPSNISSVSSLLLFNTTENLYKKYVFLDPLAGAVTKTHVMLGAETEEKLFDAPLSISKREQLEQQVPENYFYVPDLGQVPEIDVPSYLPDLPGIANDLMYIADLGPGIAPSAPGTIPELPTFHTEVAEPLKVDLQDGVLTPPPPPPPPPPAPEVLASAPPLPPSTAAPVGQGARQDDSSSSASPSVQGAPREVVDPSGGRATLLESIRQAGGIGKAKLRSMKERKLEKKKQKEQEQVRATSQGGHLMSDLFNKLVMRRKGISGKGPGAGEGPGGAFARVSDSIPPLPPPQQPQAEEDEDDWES
Sequence of UniProt Q9UBK9 (Q9UBK9 whole entry, looked up): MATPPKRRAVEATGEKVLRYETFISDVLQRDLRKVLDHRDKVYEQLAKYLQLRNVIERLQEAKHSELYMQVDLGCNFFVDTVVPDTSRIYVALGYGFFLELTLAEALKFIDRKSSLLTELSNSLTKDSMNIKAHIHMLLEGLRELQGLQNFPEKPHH
Sequence of UniProt Q96FX7 (Q96FX7 whole entry, looked up): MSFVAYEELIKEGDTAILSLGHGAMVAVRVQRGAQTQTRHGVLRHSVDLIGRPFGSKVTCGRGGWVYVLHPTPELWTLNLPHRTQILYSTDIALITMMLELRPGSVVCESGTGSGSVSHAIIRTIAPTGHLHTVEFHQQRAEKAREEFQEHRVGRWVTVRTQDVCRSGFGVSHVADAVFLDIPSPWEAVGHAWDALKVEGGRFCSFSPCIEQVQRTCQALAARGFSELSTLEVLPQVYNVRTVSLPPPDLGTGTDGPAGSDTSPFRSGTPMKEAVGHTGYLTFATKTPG

| Target | log2 fold change [1] | log2 fold change [2] | log2 fold change [3] | log2 fold change [4] | log2 fold change (Nexturastat A) | log2 fold change (vemurafenib) | log2 fold change [5] | log2 fold change [6] | log2 fold change (givinostat) | log2 fold change (barasertib) | log2 fold change [7] | log2 fold change (volasertib) | log2 fold change [8] | log2 fold change (epoxomicin) | log2 fold change [9] | log2 fold change [10] | log2 fold change [11] | log2 fold change (rosiglitazone) | log2 fold change [12] | log2 fold change [13] |
| --- | --- | --- | --- | --- | --- | --- | --- | --- | --- | --- | --- | --- | --- | --- | --- | --- | --- | --- | --- | --- |
| TRMT61A (UniProt Q96FX7) | 0 | 0.056 | -0.013 | -0.083 | 0.204 | -0.119 | -0.009 | 0.114 | 0.038 | -0.091 | 0.044 | 0.161 | 0.022 | -0.061 | 0.028 | 0.043 | -0.098 | -0.105 | 0.099 | -0.001 |
| XPO5 (UniProt Q9HAV4) | 0.031 | -0.039 | 0.054 | 0.031 | -0.053 | 0.013 | 0.056 | 0.014 | -0.029 | 0.029 | -0.122 | -0.263 (active) | 0.063 | 0.073 | 0.01 | -0.04 | 0.018 | 0.035 | -0.027 | -0.302 (active) |
| USP34 (UniProt Q70CQ2) | -0.02 | -0.094 | 0.077 | 0 | -0.12 | 0.08 | 0.032 | 0.052 | 0.094 | 0.069 | -0.215 | -0.455 (active) | -0.023 | 0.02 | -0.027 | -0.043 | 0.014 | 0.065 | 0.015 | -0.201 |
| UXT isoform 2 (UniProt Q9UBK9) | 0.008 | 0.003 | 0.039 | -0.074 | 0.904 (active) | -0.023 | -0.013 | 0.041 | 0.211 | 0.022 | 0.082 | 0.128 | 0.05 | -0.038 | -0.294 | -0.248 | 0.015 | 0.022 | -0.052 | -0.126 |
| USP24 (UniProt Q9UPU5) | 0.114 | -0.026 | 0 | 0.012 | -0.047 | 0 | 0.052 | -0.042 | 0.011 | -0.053 | -0.04 | -0.1 | -0.047 | 0.073 | -0.072 | -0.062 | 0.055 | -0.025 | -0.123 | 0.137 |
| WASH2P (UniProt Q6VEQ5) | -0.001 | -0.034 | 0.019 | 0 | 0.139 | 0.03 | -0.01 | 0.026 | -0.007 | 0.043 | -0.071 | -0.163 | 0.024 | 0 | 0.002 | 0.037 | 0.021 | 0.033 | 0.012 | -0.067 |
| UBE2S (UniProt Q16763) | 0.024 | -0.015 | 0.004 | 0.009 | 0.057 | 0.013 | 0.049 | -0.007 | 0.044 | 0.03 | -0.025 | -0.214 (active) | 0.005 | 0.195 | -0.009 | 0.015 | 0.048 | -0.004 | -0.048 | 0.024 |
| TRMT2A (UniProt Q8IZ69) | 0.083 | -0.02 | -0.009 | 0.005 | 0.013 | 0.022 | -0.032 | 0.085 | -0.123 | -0.003 | 0.01 | 0.016 | 0.044 | -0.083 | 0.086 | -0.003 | 0.034 | -0.001 | 0.1 | -0.198 |
